These results are taken from the supplement of paper PMC8728848.

Assay in all cases: glycan array binding signal (z-score within array); higher = stronger binding
Common to all, as to conditions: glycan notation: IUPAC condensed, linker removed

For one test, the target named is GlcNAc(b1-3)Gal(b1-4)Glc. In a few lines:
(§1)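 The binding signal is a Z-score computed within each array. Data were drawn from 3228 arrays in the Consortium for Functional Glycomics database, restricted to those with a known protein sequence. Scores were averaged over arrays of the same protein sequence at different concentrations or buffers, and over linkers, and negative values can be taken as non-binding.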

Test [1] deals with GlcNAc(b1-3)Gal(b1-4)GlcNAc(b1-3)Gal(b1-4)GlcNAc(b1-3)Gal(b1-4)GlcNAc(b1-2)Man(a1-3)[GlcNAc(b1-3)Gal(b1-4)GlcNAc(b1-3)Gal(b1-4)GlcNAc(b1-3)Gal(b1-4)GlcNAc(b1-2)Man(a1-6)]Man(b1-4)GlcNAc(b1-4)[Fuc(a1-6)]GlcNAc. In a few lines: as §1
The target of test [2] is GlcNAc(b1-6)Gal(b1-4)GlcNAc. In a few lines: as §1
The target in the next test is Kdn(a2-3)Gal(b1-4)GlcNAc. In a few lines: as §1
Test [3] addresses Neu5Ac(a2-3)Gal(b1-3)GlcNAc. The procedure, abridged:
as §1

The target in test [4] is Neu5Ac(a2-3)Gal(b1-3)GlcNAc(b1-3)Gal(b1-4)GlcNAc. In a few lines: as §1
Test [5] has as its target Neu5Ac(a2-3)Gal(b1-3)[Fuc(a1-4)]GlcNAc. In a few lines:
as §1

The target of test [6] is Neu5Ac(a2-3)Gal(b1-4)GlcNAc(b1-2)Man. In a few lines: as §1
Test [7] concerns the target Neu5Ac(a2-3)Gal(b1-4)GlcNAc(b1-3)Gal(b1-4)GlcNAc(b1-3)Gal(b1-4)GlcNAc(b1-2)Man(a1-3)[Neu5Ac(a2-3)Gal(b1-4)GlcNAc(b1-3)Gal(b1-4)GlcNAc(b1-3)Gal(b1-4)GlcNAc(b1-2)Man(a1-6)]GalNAc. The procedure, abridged:
as §1

Test [8] has as its target Neu5Ac(a2-3)Gal(b1-4)[Fuc(a1-3)]GlcNAc(b1-6)[Gal(b1-3)]GalNAc. The procedure, abridged: as §1
The target in test [9] is Neu5Ac(a2-3)Gal(b1-4)[Fuc(a1-3)]GlcNAc6S. The procedure, abridged:
as §1

The target of test [10] is Neu5Ac(a2-6)Gal(b1-3)GlcNAc(b1-3)[Gal(b1-4)GlcNAc(b1-6)]Gal(b1-4)Glc. In a few lines:
as §1

Test [11] deals with Neu5Ac(a2-6)Gal(b1-4)GlcNAc(b1-2)Man(a1-3)[Neu5Ac(a2-6)Gal(b1-4)GlcNAc(b1-2)Man(a1-6)]Man(b1-4)GlcNAc(b1-4)GlcNAc. The procedure, abridged:
as §1

For test [12], the target named is Neu5Ac(a2-8)Neu5Ac(a2-3)[GalNAc(b1-4)]Gal(b1-4)Glc. In a few lines: as §1
The target in test [13] is Neu5Ac(a2-8)Neu5Ac(a2-8)Neu5Ac. The procedure, abridged: as §1
The target in the next test is Gal(a1-3)GalNAc. The procedure, abridged: as §1
The next test addresses Gal(a1-4)Gal(b1-4)Glc. In a few lines: as §1
For test [14], the target named is Gal(b1-3)GalNAc(b1-4)Gal(b1-4)Glc. In a few lines: as §1
Test [15] concerns the target Gal(b1-4)GalNAc(a1-3)[Fuc(a1-2)]Gal(b1-4)GlcNAc. In a few lines:
as §1

In test [16] the target is Gal(b1-4)GlcNAc(b1-3)[Gal(b1-4)GlcNAc(b1-6)]GalNAc. The procedure, abridged: as §1
In test [17] the target is Gal3S(b1-3)[Fuc(a1-4)]GlcNAc. The procedure, abridged: as §1
The target of another test is Gal6S(b1-4)Glc6S. The procedure, abridged: as §1
The target of a further test is Glc(a1-4)Glc. The procedure, abridged: as §1
In test [18] the target is GlcNAc(b1-2)Gal(b1-3)GalNAc. In a few lines:
as §1

Test [19] deals with Neu5Ac(a2-3)[GalNAc(b1-4)]Gal(b1-4)Glc. In a few lines: as §1
For test [20], the target named is Neu5Ac(a2-6)Gal(b1-4)GlcNAc(b1-3)Gal(b1-4)[Fuc(a1-3)]GlcNAc(b1-3)Gal(b1-4)[Fuc(a1-3)]GlcNAc. The procedure, abridged:
as §1

Test [21] addresses Neu5Ac(a2-8)Neu5Ac(a2-8)Neu5Ac(a2-3)Gal(b1-4)Glc. The procedure, abridged:
as §1

Test [22] addresses Neu5Gc(a2-3)Gal(b1-3)GlcNAc. In a few lines:
as §1

The target of test [23] is Neu5Gc(a2-3)Gal(b1-4)[Fuc(a1-3)]GlcNAc. The procedure, abridged: as §1

The full list was thinned out, with the strongest signals kept by preference.

B1: CC1G-10077 (Coprinopsis cinerea), A8NDT7 (protein)
chain: MALNEGVYWIRNSRFTNKVLDLDAANVAKGTSILDFNEHGTFNENHNQLWIVERFQSRDTYLIRSVHSNLVLDLSQGLSANGTPILCWTQHGGTNQQWRIEWVKDDNKTPLYRIVSVATGTAISHNEDDSSAYTVAWSVDDGPKQLWSFDPFVTPLLYRLRVKSTSRVLDLAAASADNGTLALAWEQHTAITKRNQLWWLPYRSGAEEYTIQCLETSTVADLSGGNSGNGTPIYGWQSHGGRNQQWKFEPTSDSGDYYHIKNVEGGSVMDAYMNDSQKRVGGWSNNGGDNQKWLLDPLPSPGPGWVLIQNGGTGKFLCSTPSGDIGTADGPETVYDYSVQWRFIQREYTGVYHVVNRATGAYLRQIGTSMPSIGLAEENDDELKDWWMLETYDNSEIGLASIISRWTGNVLDHYGGVSVQALDNNTENSYRSWAIIPARDWLTSFSLVNGQGGLCLAAQYAREETRLSTTANVNDFHAQWVFRKPSGSSGYTIQNKYNNHYVGGTSARWELVVCCNKYFGIRNTSTQKYLAIEDGQVTFQDQDMTDRKQCWELCSGRATDTSGNDYDLIYMDDDLLEVMIPWVGDKQGDLKHYIEKRATKKPPKDKGGWQLPAAGLIKKPKFNDIRQLLQELIEQWEWDVVNEEREQIQTLVSIDEAEARRLLGRRPHPDIVAAYQRSRSSTLFRIDRQGYFNIAGDRYVNIQGQYGDDSYFHIALPVGVRFGREQIRRFLRDSLDRSTSVTITPTTCKPPSGGPDYNRDPDSDGDNSWIKWTIAVVGTSAIKHSEL
Take B1: the “glycan array binding signal (z-score)” value was -0.371 in the test with GlcNAc(b1-3)Gal(b1-4)Glc; -0.141 in test [1]; 3.18 in test [2]; -0.466 with Kdn(a2-3)Gal(b1-4)GlcNAc; -0.452 in test [3]; -0.476 in [4]. The “glycan array binding signal (z-score)” value in test [5] was -0.473; in test [6], -0.331; in test [7], -0.417; in [8], -0.37; in test [9], -0.468; in test [10], 0.306. In addition, the figures for the “glycan array binding signal (z-score)” value in test [11], in test [12] and in test [13] were -0.326, -0.233 and -0.448, respectively.

B2: IRp60B (Homo sapiens), Q9UGN4-3 (protein)
chain: MWLPWALLLLWVPAGDHSELSQNPKQAATQSELHYANLELLMWPLQEKPAPPREVEVEYSTVASPREELHYASVVFDSNTNRIAAQRPREEEPDSDYSVIRKT
B2: the “glycan array binding signal (z-score)” value is 0.074 in the test with Gal(a1-3)GalNAc; 5.38 with Gal(a1-4)Gal(b1-4)Glc; 2.68 in test [14]; -0.378 in [15]; 4.42 in test [16]; 4.5 in test [17]. Also, the “glycan array binding signal (z-score)” value with Gal6S(b1-4)Glc6S was -0.421; with Glc(a1-4)Glc it was -0.26; in test [18], -0.44; in [19], -0.323; in [20], 1.2; in [21], 1.18. Further, the “glycan array binding signal (z-score)” value was -0.475 in test [22] and -0.107 in test [23].
